Rab9 promoter act: qHTS Assay for Rab9 Promoter Activators. Huh7 Rab9 promoter-luciferase reporter, luminescence, 24 h. Potency, µM (doses to about 9.22 µM), inactives show at the top dose activation, negative = inhibition, usual class: activators. 320,000 compounds, 2.8% hits. AID 485297, 2010; note: % of control where 0% means no effect; nearly all actives have a fitted effect of over 60% in size
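Huh7 cells stably carrying Rab9 promoter–luciferase reporter, plated 1500 cells/well, compound added after 2 h and incubated 24 h at 37 °C; luciferase luminescence then read after 10 min with detection reagent.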
ELG1 genotox: qHTS screen for small molecules that induce genotoxicity in human embryonic kidney (HEK293T) cells expressing luciferase-tagged ELG1 | HEK293T ELG1-luciferase reporter, luminescence, 16 h | Potency, µM (doses to about 46 µM), for the others: top-dose activity change, positive = activation, usual class: activators | 330,000 compounds, 1.3% hits | AID 504466, 2011; note: % of control where 0% means no effect; nearly all actives have a fitted effect of over 60% in size
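Cells (2,000/well) expressing the ELG1-luciferase fusion are dosed by pin tool and kept 16 hr at 37 °C, 5% CO2. Signal comes from ONE-Glo luciferase reagent after 30 min at room temperature.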
SMN2 splice enh: qHTS Assay for Enhancers of SMN2 Splice Variant Expression | HEK293 SMN2-luciferase splicing reporter, luminescence, 30-36 h | Potency, µM (series often up to 46.1 µM), inactives show top-dose activity change, positive = activation, usual class: activators | 210,000 compounds, 2.8% hits; note: % of control where 0% means no effect; nearly all actives have a fitted effect of over 55% in size
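HEK293 cells carry an SMN2 […]–luciferase reporter in which exon 7 inclusion puts luciferase in frame. Cells were plated 10-12 h before compound addition, then incubated 30-36 h at 37C. ONE-Glo luminescence was read; sodium butyrate at 4.5 mM final served as control.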
FLuc counter: qHTS profiling assay for firefly luciferase inhibitor/activator using purifed enzyme and Km concentrations of substrates (counterscreen for miR-21 project) | 360,000 compounds, 6.9% hits | purified FLuc, Km substrates, luminescence inhibition | AID 588342, 2011 | Potency, µM (series often up to 57.5 µM), for the others: at the top dose activity change, negative = inhibition, actives largely listed as inhibitors;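 note: plate controls were vehicle for no effect and reference inhibitor for full effect; nearly all actives have a fitted effect of over 55% in size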
Target sequence (P08659 whole entry, looked up): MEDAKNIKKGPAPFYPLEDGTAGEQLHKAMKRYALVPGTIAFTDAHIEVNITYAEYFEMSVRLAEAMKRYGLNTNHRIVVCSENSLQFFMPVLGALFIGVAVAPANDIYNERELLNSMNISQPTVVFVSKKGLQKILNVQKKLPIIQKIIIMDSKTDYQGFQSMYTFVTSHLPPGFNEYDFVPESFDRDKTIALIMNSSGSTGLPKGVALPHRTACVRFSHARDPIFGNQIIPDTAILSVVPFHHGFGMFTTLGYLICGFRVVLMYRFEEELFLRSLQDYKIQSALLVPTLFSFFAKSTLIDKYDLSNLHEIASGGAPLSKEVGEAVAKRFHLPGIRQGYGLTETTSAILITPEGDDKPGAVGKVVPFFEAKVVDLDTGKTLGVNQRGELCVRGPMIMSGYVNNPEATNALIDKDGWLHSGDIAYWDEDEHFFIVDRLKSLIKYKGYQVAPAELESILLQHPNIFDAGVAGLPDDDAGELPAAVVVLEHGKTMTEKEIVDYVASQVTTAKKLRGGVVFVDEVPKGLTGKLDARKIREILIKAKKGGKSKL
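Purified P. pyralis luciferase (10nM final) with 10uM D-luciferin and 10uM ATP (Km levels) in 50mM Tris acetate pH 7.5, 10mM Mg acetate, 0.01% Tween-20, 0.05% BSA; qHTS 6-point titration, ~60 µM downward; luminescence read.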
NPC1 promoter act: qHTS Assay for NPC1 Promoter Activators. 320,000 compounds, 2.4% hits. Potency, µM (highest dose often 9.22 µM), without a hit: top-dose activation, actives largely listed as activators. AID 485313, 2010. Huh7 NPC1 promoter luciferase reporter, 24 h; note: % of control where 0% means no effect; nearly all actives have a fitted effect of over 60% in size
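NPC1 promoter–luciferase Huh7 cells; 24 h compound; luminescence.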
ELG1 DNA repair: qHTS screen for small molecules that inhibit ELG1-dependent DNA repair in human embryonic kidney (HEK293T) cells expressing luciferase-tagged ELG1 | 330,000 compounds, 2.3% hits | Potency, µM (titrated, usually from 46.1 µM), for inactives: top-dose activity change, negative = inhibition, usual class: inhibitors | HEK293T ELG1-luciferase reporter, luminescence, 16 h; DNA damage induced by 5-fluorouridine; note: % is set by controls: 0 for no effect and ±100 for the full control effect; nearly all actives have a fitted effect of over 55% in size
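Luminescence from the luciferase reporter, measured 30 min after ONE-Glo reagent at room temperature, was the read-out. Beforehand, 2,000 cells per well were exposed for 16 hr at 37 °C to 5-fluorouridine together with compound or vehicle.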
Numbers without * were called inactive; ? = inconclusive; . = not tested or not shown; [ ] = remark or other dose. Compounds with a hit are over-represented: about 9.2% of the library has one in this group of screens. Calls come from the whole dose curve; as a rule, active = well fitted curve in the direction sought with a large enough effect; inconclusive = small, poorly fitted or top-dose-only effect, or another doubt; inactive = no such curve, though single readings can be large; an effect the other way counts as inactive or inconclusive. Potency is the fitted concentration of half-maximal effect.

SMILES | Rab9 promoter act | ELG1 genotox | SMN2 splice enh | FLuc counter | NPC1 promoter act | ELG1 DNA repair
COc1cc2c(cc1OC)/C(=C/C(=O)c1ccccc1)NCC2 | -2% | 12% | . | -18% | 22% | 9%
CCCC(CCC)C(=O)Nc1cccc(-c2cn3cccnc3n2)c1 | . | . | . | -1% | . | .
CCOC(=O)C1=C(C)NC(C)=C(C(=O)OCC)C1C(=O)OCC(=O)NC1CCCCC1 | . | -5% | . | . | . | 10µM*
O=[N+]([O-])c1ccc2nc(-c3ccc(Cl)cc3)n(OCc3ccccc3)c2c1 | ? | ? | 2% | 12µM* | ? | ?
CCn1c(=O)sc2cc(NS(=O)(=O)c3ccc(F)c(C)c3)ccc21 | . | . | -41% | -15% | . | .
CC(=O)c1ccc(Nc2nc(C)cc(C)n2)cc1 | ? | ? | . | 27µM* | ? | ?
Cc1ccc2c(Cl)c(C(=O)N/N=C/c3cccn3C)sc2c1 | ? | ? | 13µM* | ? | 15% | ?
Cc1ccc(C(=O)N2CCC(C(=O)c3c(C)cc(C)cc3C)CC2)cc1 | 0% | 0% | . | 2% | -2% | 16µM*
O=C(Nc1cccnc1)c1cnn2c1NC(=C1CC1)C=C2C(F)F | . | . | . | -1% | . | .
CC(C)(C)[C@@H]1COC(=O)[C@H](Cc2ccc(F)cc2)C/C=C\C[C@@H](CC(=O)N(CCO)Cc2ccccc2)C(=O)N1 | . | -3% | . | . | . | -23%
CS(=O)(=O)Nc1ccc(-c2cn3cccnc3n2)cc1 | 6%[1.84 µM] | 9% | . | ? | 0% | ?
Cc1ccc(Cn2cc(C(=O)c3ccc(F)cc3)c(=O)c3cc4c(cc32)OCCO4)cc1 | -5% | -2% | 0% | -6% | 0% | 21µM*
COc1cc(CNC(C)C)c(Br)cc1OC1CCCC1 | -6% | -7% | -2% | -1% | -3% | -13%
N#C/C(C(=O)N1CCOCC1)=C1\Nc2ccccc2S1 | 9% | ? | ? | 17µM* | 17% | ?
Cc1ccc(S(=O)(=O)CC(=O)N2CCN(c3ccc([N+](=O)[O-])cc3)CC2)cc1 | . | -4% | . | . | . | 10µM*
CCN1CCN(C(=O)CN2C(=O)c3cccc4cccc2c34)CC1 | 1% | -1% | -15% | -1% | -3% | 1%
COc1cc(OC)c(OC)cc1/C=C1/Cc2ccccc2C1=O | -4%[1.84 µM] | 3% | . | 5% | -9% | 8%
COc1ccc2[nH]c3c(c2c1)CCN1C(=O)C(CC(=O)NCC24CC5CC(CC(C5)C2)C4)C[C@H](C(=O)N2CCOCC2)[C@@]31CCC1CCCC1 (stereo not given in full) | . | -10% | . | . | . | -16%
CNc1nc(-c2ccc([N+](=O)[O-])cc2)cs1 | ? | 3% | 6% | 12µM* | ? | ?
Cc1ccc(Nc2ncccc2C(N)=O)cc1 | 2.8µM* | ? | 11µM* | ? | 3.5µM* | ?
CC1Sc2ccc(S(=O)(=O)CCC(=O)N3CCN(c4cccc(Cl)c4)CC3)cc2NC1=O (stereo not given) | -13% | -18% | . | 2% | -3% | 13µM*
c1csc(-c2nnc(NC3CCCCC3)c3ccccc23)c1 | -3% | -1% | 3% | 12µM* | -2% | -13%
CC(=O)Oc1ccc2c(c1)O/C(=C\c1ccncc1)C2=O | 1% | 1% | . | ? | -3% | 9%
CCOC(=O)Cc1csc(N/N=C/c2ccccc2)n1 | 20% | 9% | 3% | 15µM* | 29% | ?
Clc1cccc(Nc2nnc(-c3ccccc3)c3ccccc23)c1 | . | . | -47% | . | . | .
SMILES | Rab9 promoter act | ELG1 genotox | SMN2 splice enh | FLuc counter | NPC1 promoter act | ELG1 DNA repair
O=C(Nc1ccc2sccc2c1)c1cccc(N2C(=O)CCC2=O)c1 | 4µM* | 18µM* | 19% | 8.5µM* | ? | ?
Cn1c(N)c(C(=O)CSc2ccc3c(c2)OCCO3)c(=O)n(C)c1=O | 6% | -7% | -20% | ? | -1% | ?
Cc1ccc(C(=O)/C=C/Nc2ccc(S(=O)(=O)Nc3cc(C)nc(C)n3)cc2)cc1 | -2% | 11% | . | ? | -1% | ?
CC(OC(=O)c1ccc([N+](=O)[O-])o1)C(=O)Nc1nc(-c2ccc(F)c(F)c2)cs1 (stereo not given) | ? | 14% | . | 24µM* | ? | ?
O=C(Nc1ccc(F)cc1)c1cccc(N2C(=O)C3C4CCC(C4)C3C2=O)c1 (stereo not given) | -3% | -2% | -42% | -10% | -2% | ?
COc1ccccc1N(C)S(=O)(=O)c1ccc(C(=O)Nc2cc(F)ccc2C)cc1 | . | -7% | . | . | . | 18µM*
O=C1/C(=C/c2ccc(O)c(O)c2)Oc2cc(O)ccc21 | 20% | 15µM* | . | 15µM* | ? | ?
CCCc1ccc(-c2ccc(C(=O)O)cc2)nc1 | 0.4µM* | ? | 2.5µM* | 1.5µM* | ? | ?
Cc1cc(C)c(NC(=O)Cn2nnc(C(=O)NCc3ccc4c(c3)OCO4)c2N)c(C)c1 | 6% | -1%[9.26 µM] | . | 1% | 4% | ?
CC#CC#Cc1cccc(=O)o1 | -56% | 2% | . | 4% | -20% | ?
Cc1sc(NC(=O)c2cccc(N3C(=O)CCC3=O)c2)nc1-c1ccccc1 | 0% | 4% | . | 4.8µM* | 12% | 2%
CCCn1c2ccccc2c2cnn(CC(=O)NC(CCSC)C(=O)OC)c(=O)c21 (stereo not given) | . | . | . | -3% | . | .
